# Activity calls are given as the source filed them.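 The calls were made as follows: active = compounds whose cell count with miR-34 switched on is under 0.7 times the count with it off; inactive = the rest.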
# Test: sensitizers of A549 cells to miR-34 induction, primary screen, imaging, A549 dox-inducible miR-34, nuclei and caspase counts (AID 1347080); also: test concentration not given here
# Conditions: A549 miR-34 inducible, Hoechst nuclei count, 48 h; stronger effect = lower value; cell number ratio, induced over uninduced
row,SMILES,fold change
1,C#Cc1cccc(Nc2ncnc3cc4c(cc23)OCCOCCOCCO4)c1,1.01 (inactive)
2,CN1CCN(c2nc(C3=C(c4c[nH]c5ccccc45)C(=O)NC3=O)c3ccccc3n2)CC1,0.982 (inactive)
3,CCc1cc(Nc2nccc(-c3c(-c4ccc(OC)c(C(=O)Nc5c(F)cccc5F)c4)nc4ccccn34)n2)c(OC)cc1N1CCC(N2CCN(S(C)(=O)=O)CC2)CC1,0.946 (inactive)
4,Cc1cc(C)c2c(c1)[C@@H](N(Cc1cc(C(F)(F)F)cc(C(F)(F)F)c1)c1nnn(C)n1)CCCN2CC1CCC(C(=O)O)CC1 (stereo partly specified),0.938 (inactive)

# Same assay, conditions: A549 miR-34 inducible, Hoechst nuclei count, 48 h; measured here: relative caspase fold change +Dox/-Dox
row,SMILES,fold change
1,C#Cc1cccc(Nc2ncnc3cc4c(cc23)OCCOCCOCCO4)c1,0.44
2,CN1CCN(c2nc(C3=C(c4c[nH]c5ccccc45)C(=O)NC3=O)c3ccccc3n2)CC1,0.809
3,CCc1cc(Nc2nccc(-c3c(-c4ccc(OC)c(C(=O)Nc5c(F)cccc5F)c4)nc4ccccn34)n2)c(OC)cc1N1CCC(N2CCN(S(C)(=O)=O)CC2)CC1,1.23
4,Cc1cc(C)c2c(c1)[C@@H](N(Cc1cc(C(F)(F)F)cc(C(F)(F)F)c1)c1nnn(C)n1)CCCN2CC1CCC(C(=O)O)CC1 (stereo partly specified),0.636

# Same assay, conditions: A549 miR-34 inducible, Hoechst nuclei count, 48 h; measured here: total cells with miR-34 induction; stronger effect = lower value
row,SMILES,cell count
1,C#Cc1cccc(Nc2ncnc3cc4c(cc23)OCCOCCOCCO4)c1,7300
2,CN1CCN(c2nc(C3=C(c4c[nH]c5ccccc45)C(=O)NC3=O)c3ccccc3n2)CC1,8410
3,CCc1cc(Nc2nccc(-c3c(-c4ccc(OC)c(C(=O)Nc5c(F)cccc5F)c4)nc4ccccn34)n2)c(OC)cc1N1CCC(N2CCN(S(C)(=O)=O)CC2)CC1,6190
4,Cc1cc(C)c2c(c1)[C@@H](N(Cc1cc(C(F)(F)F)cc(C(F)(F)F)c1)c1nnn(C)n1)CCCN2CC1CCC(C(=O)O)CC1 (stereo partly specified),6920

# Same assay, conditions: A549 miR-34 inducible, Hoechst nuclei count, 48 h; measured here: total cells without miR-34 induction
row,SMILES,cell count
1,C#Cc1cccc(Nc2ncnc3cc4c(cc23)OCCOCCOCCO4)c1,7200
2,CN1CCN(c2nc(C3=C(c4c[nH]c5ccccc45)C(=O)NC3=O)c3ccccc3n2)CC1,8570
3,CCc1cc(Nc2nccc(-c3c(-c4ccc(OC)c(C(=O)Nc5c(F)cccc5F)c4)nc4ccccn34)n2)c(OC)cc1N1CCC(N2CCN(S(C)(=O)=O)CC2)CC1,6540
4,Cc1cc(C)c2c(c1)[C@@H](N(Cc1cc(C(F)(F)F)cc(C(F)(F)F)c1)c1nnn(C)n1)CCCN2CC1CCC(C(=O)O)CC1 (stereo partly specified),7380
